What follows are sequences tested against PUM1 PUF domain R4-CCG (Homo sapiens, UniProt Q14671 828-1176, N971C;H972C;Q975G) (assay: yeast three-hybrid, YBZ-1, SC-Leu-His + 0.5 mM 3-AT, 4 days). Conditions: tags: N-Gal4 AD-HA kept; label: inside an RPR1-promoter hybrid RNA with tandem MS2 sites; ssRNA.
How it was run: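 The interaction score is the log change in how often each variant appears, from input to selection. Frequencies came from PCR-amplified, Illumina-sequenced repeat regions of Pumilio-1 PUF domain libraries grown in strain YBZ-1 (LexA–MS2 coat fusion, HIS3 reporter) alongside matching RNA elements. Input plates were SC-Leu and selection plates were SC-Leu-His + 0.5 mM 3-AT, each for four days, and the log2 calculation used a pseudocount of 1 where a variant was absent.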

**Q.** For “GGCUAGAACUAGUGGAUCCCCCGGCGCCCGGCGGCUCGAGCCCGGGUAAGUGUACAUAGUCUGCAUGCCGCCGGGCGCCAUGCCUGCAGGUCGACUCUAGAAAACAUG”, which binding signal is on record?
**A.** Its binding signal is 0.76 log2 enrichment (interaction score).

**Q.** With “GGCUAGAACUAGUGGAUCCCCCGGCGCCCGGCGGCUCGAGCCCGGGUAAGUGUAUAUAGUCUGCAUGCCGCCGGGCGCCAUGCCUGCAGGUCGACUCUAGAAAACAUG” as the sequence, how does the binding signal read?
**A.** The binding signal was 1.84 log2 enrichment (interaction score).

**Q.** For “GGCUAGAACUAGUGGAUCCCCCGGCGCCCGGCGGCUCGAGCCCGGGUAAGUGUAAAUAGUCUGCAUGCCGCCGGGCGCCAUGCCUGCAGGUCGACUCUAGAAAACAUG”, which binding signal is on record?
**A.** The binding signal was 2.6 log2 enrichment (interaction score).

Source: article PMC8384837, “Expanding the binding specificity for RNA recognition by a PUF domain”
